The panel holds about 79,000 compounds, 15% with a hit somewhere; the sample as a whole holds those more often. A number with no mark means an inactive call. Active and inactive are the calls of the source. Rule as the data show it: active = growth inhibition above about 70%; inactive = the rest.
Legend:
[1] = NCI Yeast Anticancer Drug Screen. Data for the rad50 strain (AID 155);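 also: 0% = growth of vehicle-only cultures of the same strain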; conditions: S. cerevisiae rad50 strain growth inhibition; at 50.0 µM; stronger effect = higher value
Method in brief: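 Inhibition values express reduced yeast growth in compound-treated cultures relative to vehicle-treated controls.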

[2] = NCI Yeast Anticancer Drug Screen. Data for the mec2-1 strain (AID 157); conditions: S. cerevisiae mec2-1 strain, at 50.0 µM, stronger effect = higher value
Method in brief: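 Vehicle-treated cultures served as reference for growth inhibition of compound-exposed mec2-1 yeast.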

[3] = NCI Yeast Anticancer Drug Screen. Data for the sgs1 mgt1 strain (AID 161);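 also: 0% = growth of cultures given vehicle only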; conditions: S. cerevisiae sgs1 mgt1 strain, at 50.0 µM, stronger effect = higher value
Method in brief: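 Genetically altered yeast, compound exposure, growth inhibition relative to vehicle.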

[4] = NCI Yeast Anticancer Drug Screen. Data for the cln2 rad14 strain (AID 165);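 also: 0% = growth equal to vehicle treated cultures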; conditions: S. cerevisiae cln2 rad14 strain, at 50.0 µM, stronger effect = higher value
Method in brief: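 Each compound was tested on cln2 rad14 yeast. Inhibition of growth was calculated against vehicle-exposed controls.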

[5] = NCI Yeast Anticancer Drug Screen. Data for the bub3 strain (AID 167); conditions: S. cerevisiae bub3 mutant strain, at 50.0 µM, stronger effect = higher value
Method in brief: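 Steps: expose the mutant yeast strain to compound; grow alongside vehicle-treated cultures; measure growth; express inhibition against the vehicle cultures.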

[6] = NCI Yeast Anticancer Drug Screen. Data for the mlh1 rad18 strain (AID 175); conditions: S. cerevisiae mlh1 rad18 strain growth inhibition; at 50.0 µM; stronger effect = higher value
Method in brief: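 Vehicle-treated cultures served as the reference for growth inhibition in a yeast strain carrying DNA damage repair alterations exposed to each compound.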

Compound | growth inhibition [1] | growth inhibition [2] | growth inhibition [3] | growth inhibition [4] | growth inhibition [5] | growth inhibition [6]
O=C1C2C3C=CC(C2C(=O)N1COP(=O)(O)O)C1C2C(=O)N(COP(=O)(O)O)C(=O)C2C31 (stereo unspecified) | 2.1% | 0.3% | 0.95% | 19.1% | -11.2% | -14.1%
Cn1c2ccccc2c2c(-c3ccccc3)cc3c(c21)C(=O)C=CC3=O | -15.3% | -10.6% | 3.8% | 16.2% | -25.9% | 7.95%
O=C(O)CC1CC2CC(=O)C1C2 (stereo unspecified) | -28.1% | -30.7% | -14.7% | -1.2% | -23.6% | 12.2%
C=CCNC(=S)/N=C/C(C(=O)Nc1ccccc1)=C(/C)O | -55.6% | -18.1% | -41.2% | -27.2% | -50.9% | -20.6%
CCCc1ccc(N=Nc2ccc(C(=O)O)cc2)cc1 | -1.25% | -3.4% | -2.9% | -11.9% | -11.9% | 0.7%
N#CC1(c2nc3ccccc3o2)C(=O)C(=O)N(C2C3CC4CC(C3)CC2C4)C(=O)C1=O (stereo unspecified) | -8.65% | 6.05% | -39.1% | 16.2% | -5.75% | -9.35%
CC(C)C(=O)/C=C/c1ccc(Br)cc1 | 29.9% | -4.95% | 1% | 2.6% | -14.8% | 24.9%
CNC(=O)NCCc1c[nH]c2ccccc12 | -35.9% | -19.9% | -49.1% | -24.1% | -26.7% | -40.9%
CCOC(=O)NC(OCCN(C)C)(C(F)(F)F)C(F)(F)F | -32.4% | 25.9% | -53.5% | 3.3% | -4.15% | 31.1%
O=C(NCC1CC1)c1ccccc1NC(=O)c1cc2ccccc2oc1=O | -7.9% | -8.25% | 8.4% | 9.85% | 18.7% | 19.8%
COc1ccc(C(=O)/C=C/c2cccc3ccccc23)cc1 | 15.4% | 25.7% | 30.9% | -3.85% | 33% | 16.6%
COc1ccc(/C=N/NC(=O)c2cnc3[nH]c(=O)n(C)c(=O)c3c2)cc1 | 10.7% | 10.3% | 30.6% | 5.45% | 11.2% | 22.4%
CCCn1c(=O)n(C)c(=O)c2c1ncn2C | -5.15% | -2.25% | 13.2% | -28.1% | 4.1% | 13.5%
CCOC(=O)C1=C(Nc2ccc(F)cc2)C(=O)N(C(C)(C)C)C1 | 8.05% | 1.3% | 27.5% | 6.35% | 31.4% | 21.6%
CSc1cc2c(cc1NC(C)=O)Cc1ccccc1-2 | 13.4% | -3.75% | 0.6% | 10.5% | 9.15% | -13.4%
COc1ccc(N2C(=O)C3c4[nH]c5ccccc5c4C4CCCCCCCCCC4C3C2=O)cc1 (stereo unspecified) | -6.15% | -25.9% | 0% | -39.6% | -15.3% | -30.2%
CC(=O)NNC(=S)/N=C/C(C(=O)Nc1ccc([N+](=O)[O-])cc1)=C(\C)O | -19.8% | 4.4% | -21.9% | 15.8% | 6.5% | -4%
CC1(c2ccccc2)CCC(=O)NC1 (stereo unspecified) | -0.15% | -37.5% | -2.1% | 8.45% | -7.25% | 11.6%
Cc1ccc2c(c1)N=C(Nc1ccccc1)N=S2(C)=O (stereo unspecified) | 2.95% | -18.7% | 0.45% | -11.7% | -7.55% | -41.5%
CCCCCCCCCCCC(=O)OCC1OC(n2cc(F)c(=O)[nH]c2=O)C(NC(=O)OCc2ccccc2)C(O)C1O (stereo unspecified) | 62.8% | 5.85% | 31.2% | 18.8% | 18.1% | 24.8%
O=C(CI)Nc1ccc(Cl)c(Cl)c1 | 99.7% (active) | 99.3% (active) | 99.8% (active) | 99.6% (active) | 99.8% (active) | 99.7% (active)

Compound | growth inhibition [1] | growth inhibition [2] | growth inhibition [3] | growth inhibition [4] | growth inhibition [5] | growth inhibition [6]
C/C=C(/C)c1cccc(OCc2ccccc2)c1OCc1ccccc1 | -19.1% | 9.35% | -5.65% | -21.6% | -17.3% | -7.05%
CCOC(=O)/C(=C/c1ccc(C#N)cc1)N(CC)CC | -3.95% | -13.1% | -9% | 24.4% | -3.9% | -9.25%
CSC1(C)CC2C(CC1N1CCCCC1)C2(C)C (stereo unspecified) | -28.4% | -16.4% | -46.4% | 5.8% | -24% | -35.9%
Cc1oc2ccccc2c(=O)c1CO | -12.6% | 13.2% | 2% | -9.85% | -11.1% | -12.2%
O=C(CC(O)(C(F)(F)F)C(F)(F)F)C(CCCl)C(O)(C(F)(F)F)C(F)(F)F (stereo unspecified) | 17.6% | 18.9% | 41.6% | 21.4% | 8.05% | 38.8%
Cc1ccc(CC(=S)N2CCOCC2)cc1 | 19.8% | 24.2% | 10.8% | 10.9% | 25.2% | 16.6%
CC1OC1C(=O)C1(O)C(C)C(O)C23OC2(C(O)c2c(O)cccc2C3=O)C1O (stereo unspecified) | 6.75% | -21.8% | 8.65% | -1.1% | -0.7% | 10.3%
Clc1ccccc1C=NC1CCCCC1 | -5.1% | -12.2% | -0.3% | -1.15% | -5.85% | -3.1%
CCN(c1ccccc1)c1ncnc2nc[nH]c12 | 6.75% | 0.75% | -1.75% | -28.9% | 19.9% | -5.5%
Brc1ccc(Br)c2nc(/C=C/c3ccccc3)ccc12 | 11.8% | 1.85% | -7% | -22.6% | 2.45% | 8.25%
CC(C)(C)OC(=O)[N+](=N)C(=O)C1CCC(=O)N1C(=O)OCc1ccccc1 (stereo unspecified) | -27.7% | -33.6% | -23.4% | -11.4% | -1.9% | -20%
CC(C)NS(=O)(=O)c1ccccc1 | 19.4% | -3.1% | 10.6% | 6.75% | 0.6% | 26.9%
COc1ccc(C(=O)C(CN(C)C)CN(C)C)cc1OC | 30.6% | 9.55% | -14.1% | -5.9% | -11.7% | -18.4%
CCN(CC)C(=O)C1CCCCN1 (stereo unspecified) | 1.65% | 2.6% | 3.1% | -43.2% | -11% | 6.65%
Cc1ccc(N=C(N)NC#N)cc1 | -11.9% | -46% | -27.1% | 16.6% | -34% | -7.75%
CCOC(=O)C(C)(C(=O)OCC)c1c[n+]([O-])c2ccccc2c1[N+](=O)[O-] | 13.8% | -5.15% | 19.3% | -22.4% | -4.55% | 12.9%
CC(=O)OC(C)c1cc2c(s1)C(=O)c1scc(C(C)OC(C)=O)c1C2=O (stereo unspecified) | 90.8% (active) | 93.4% (active) | 92.5% (active) | 91.9% (active) | 91.7% (active) | 91.3% (active)
COC(=O)C[C@H]1CCC2(OCCO2)[C@]1(C)C(=O)OC | -10.7% | -11.6% | -11.2% | -23.4% | -6.9% | -27.1%
COC(=O)c1ccc(C(=O)O)cc1 | 5.35% | -2.65% | -8.15% | -6.55% | 0.65% | -6.5%
CCCCc1ccc(NC(=O)c2cccnc2)cc1 | 3% | 14.4% | 36.5% | 15.2% | -3.4% | 27.6%

Reference: PubChem BioAssay (NCI)
